Screening results deposited in PubChem by National Center for Advancing Translational Sciences (NCATS).
AmpC nodet inh – blocks E. coli AmpC beta-lactamase in absence of detergent; P00811; AmpC nitrocefin hydrolysis, absorbance 480 nm, no detergent; Potency, µM (doses to about 28.7 µM), for the others: at the highest dose activity change, negative = inhibition; actives 1.8% (n = 71,000); AID 585; further: % of control where 0% means no effect
Target sequence (P00811 whole entry, looked up): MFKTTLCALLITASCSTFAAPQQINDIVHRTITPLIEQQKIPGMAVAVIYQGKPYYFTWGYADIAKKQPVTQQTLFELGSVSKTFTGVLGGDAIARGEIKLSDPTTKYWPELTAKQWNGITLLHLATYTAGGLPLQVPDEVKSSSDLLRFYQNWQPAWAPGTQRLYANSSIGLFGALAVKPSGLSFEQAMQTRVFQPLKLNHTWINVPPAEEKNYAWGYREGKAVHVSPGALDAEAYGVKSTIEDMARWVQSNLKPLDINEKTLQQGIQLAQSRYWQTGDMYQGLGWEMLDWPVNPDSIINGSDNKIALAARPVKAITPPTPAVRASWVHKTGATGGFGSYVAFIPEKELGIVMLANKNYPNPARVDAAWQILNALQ
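AmpC in 20 mM phosphate buffer pH 7.0 was preincubated 15 min at room temperature with compounds. Nitrocefin (800 uM stock) was then added and hydrolysis followed at 480 nm every 20 s for 4 min.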
SmPrx2 inh – Schistosoma mansoni Prx2 inhibition; S. mansoni Prx2 activity coupled to TGR/GSH (TGR is thioredoxin glutathione reductase), NADPH fluorescence loss, qHTS; AID 448; actives 0.07% (n = 65,000); Potency, µM
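Prx2 activity was followed as the loss of NADPH fluorescence (ex 365/em 450 nm), read every 30 sec for 8 min after H2O2 start. The enzyme mix (50 nM Prx2, 25 nM TGR, GSH, NADPH; pH 7.4 phosphate buffer) was incubated with compound for 15 min at room temperature first.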
AmpC det inh – AmpC beta-lactamase inhibition, detergent assay. P00811. purified AmpC, nitrocefin hydrolysis with detergent. AID 584. actives 0.09% (n = 71,000). Potency, µM (doses to about 28.7 µM), for the others: at the highest dose activity change, negative = inhibition; active means well fitted curve in the direction sought with a large enough effect; inconclusive means small, poorly fitted or top-dose-only effect; further: on the % scale 0 is the no-effect control and ±100 the full control effect
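E. coli AmpC (5.3 nM) in 20 mM phosphate pH 7.0 with 0.01% Triton X-100, preincubated 15 min RT with compound; nitrocefin (2 uL of 800 uM stock) hydrolysis followed by 480 nm absorbance every 20 s over 4 min.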
LT uptake inh – inhibitors of anthrax lethal toxin internalization; Cells, anthrax lethal toxin internalization, FRET ratio (460/530); Potency, µM (titrated, usually from 40 µM), without a hit: at the top dose activity change, negative = inhibition, actives largely listed as inhibitors; actives 0.67% (n = 70,000); AID 912; further: on the % scale 0 is the no-effect control and ±100 the full control effect; nearly all actives have a fitted effect of over 50% in size
The depositor's hits bear a star; [ ] = dose if it differs, or a comment. A selection: hits, their analogues and other compounds. The true share with any hit is near 2.6%. Unless noted, the call rests on the fitted dose curve. Potency means the concentration at half of the fitted maximal effect.

COc1cccc(C2CC(c3ccc(C)cc3)n3nc(N)nc3N2)c1 (stereo not given) was read as AmpC nodet inh 3.98µM*[single pt active], SmPrx2 inh >57, AmpC det inh 11.6% and LT uptake inh 5.9%.
Cc1noc(C)c1S(=O)(=O)N(CC(=O)N1CCn2c1nc1ccccc12)c1ccc(C(C)C)cc1 was read as AmpC nodet inh 3.98µM*[single pt active], SmPrx2 inh >57, AmpC det inh 10.1% and LT uptake inh inconclusive.
For CCCCCc1cc(O)cc(O)c1 the results were AmpC nodet inh -7.8%, AmpC det inh 9.6% and LT uptake inh inconclusive.
`CCN(CC)C(=O)N[C@@H]1C=C2c3cccc4[nH]cc(c34)C[C@@H]2N(C)C1` gave AmpC nodet inh 14.7%, SmPrx2 inh >57, AmpC det inh -2.0% and LT uptake inh -15.0%.
For COc1cccc(Cn2nnc(C(=O)Nc3cc(Cl)ccc3OC)c2N)c1 the results were AmpC nodet inh -21.6%, SmPrx2 inh >57, AmpC det inh 12.3% and LT uptake inh inconclusive.
`COc1ccc(-c2nc3cnc(N4CCN(C)CC4)nc3n(CCc3ccccc3)c2=O)cc1` gave AmpC nodet inh 75.3%, SmPrx2 inh >57, AmpC det inh -3.2% and LT uptake inh inconclusive.
COc1ccc(C2CC(c3c(Cl)cccc3Cl)n3nc(N)nc3N2)cc1 (stereo not given) was read as AmpC nodet inh 3.98µM*[single pt active], SmPrx2 inh >57, AmpC det inh 7.3% and LT uptake inh inconclusive.
For c1cc2c(cc1C(N1CCNCC1)N1CCNCC1)OCO2 the results were AmpC nodet inh -2.8%[5.75 µM], SmPrx2 inh >57, AmpC det inh -2.6%[5.75 µM] and LT uptake inh -9.5%[8 µM].
`O=C(NCCCN1CCOCC1)c1ccc(CS(=O)(=O)c2ccc(Br)cc2)o1` gave AmpC nodet inh 3.98µM*[single pt active], SmPrx2 inh >57, AmpC det inh 10.2% and LT uptake inh -10.6%.
Screening COc1cccc(CNc2nc3ccccc3n2CCN2CCCCC2)c1 returned AmpC nodet inh 50.5%, SmPrx2 inh >57, AmpC det inh -3.1% and LT uptake inh 2.2%.
`CN(C)c1ncc2nc(-c3cccs3)c(=O)n(CCc3ccccc3)c2n1` gave AmpC nodet inh -5.4%, SmPrx2 inh >57, AmpC det inh 2.2% and LT uptake inh inconclusive.
For N=C(N)SC(c1ccccc1)c1ccccc1 the results were AmpC nodet inh -3.5%[5.75 µM], SmPrx2 inh >57, AmpC det inh -2.5%[5.75 µM] and LT uptake inh -2.7%[8 µM].
Cn1c(=O)n(CC(=O)Nc2ccc(F)cc2)c2ccccc21 was read as AmpC nodet inh 2.5%, SmPrx2 inh >57, AmpC det inh -5.6% and LT uptake inh -8.3%.
For O=c1c(-c2ccc(Cl)cc2)coc2c(CN3CCOCC3)c(O)ccc12 the results were AmpC nodet inh -5.1%, AmpC det inh 8.8% and LT uptake inh 6.31µM*.
`Cc1cnc(NC(=O)CCCSc2nc3ccccc3s2)s1` gave AmpC nodet inh 12.6µM*, SmPrx2 inh >57, AmpC det inh -4.1% and LT uptake inh 18.3%.
CCc1ccc(N(CC(=O)NC2CCCCC2)S(=O)(=O)c2c(C)noc2C)cc1 was read as AmpC nodet inh 3.98µM*[single pt active], SmPrx2 inh >57, AmpC det inh 11.9% and LT uptake inh -24.2%.
COc1ccccc1N1CCN(CCCNC(=O)Nc2ccccc2)CC1 was read as AmpC nodet inh 18.0%, SmPrx2 inh >57 and AmpC det inh -2.7%.
For CCCSCCCNC(=O)CC1Oc2ccccc2NC1=O (stereo not given) the results were AmpC nodet inh 3.98µM*[single pt active], SmPrx2 inh >57, AmpC det inh 12.0% and LT uptake inh -0.8%.
Screening O=S(=O)(Nc1ccc2nc(-c3ccc(Br)o3)[nH]c2c1)c1ccccc1 returned AmpC nodet inh 3.16µM*, SmPrx2 inh >57 and AmpC det inh 10.4%.
Screening O=C(NC1CCCc2ccccc21)C1CCC(CNc2c(N3CCOCC3)c(=O)c2=O)CC1 (stereo not given) returned AmpC nodet inh 3.16µM*[single pt active], SmPrx2 inh >57, AmpC det inh 10.3% and LT uptake inh inconclusive.
Screening O=c1c(O)c(-c2ccc(O)cc2)oc2ccc(O)cc12 returned AmpC nodet inh 15.8µM*[single pt active], SmPrx2 inh inactive, AmpC det inh -1.8% and LT uptake inh -20.3%.
Screening O[C@]1(c2ccccc2)c2ccccc2NC2=NCCN21 returned AmpC nodet inh -8.1%[5.75 µM], SmPrx2 inh >57, AmpC det inh -5.3%[5.75 µM] and LT uptake inh -16.0%[8 µM].
For CCN(CC)c1ccc(NC(=O)CC2Oc3ccccc3NC2=O)c(C)c1 (stereo not given) the results were AmpC nodet inh 3.98µM*[single pt active], SmPrx2 inh >57, AmpC det inh 11.5% and LT uptake inh inconclusive.
For O=c1cc(-c2cccc(O)c2O)oc2ccccc12 the results were AmpC nodet inh 4.1%, SmPrx2 inh >25.6, AmpC det inh -3.9% and LT uptake inh -15.3%.
CC(=O)N1CCC2(CC1)CCN(C(=O)Nc1cccc(C#N)c1)CC2 was read as AmpC nodet inh 26.9%, SmPrx2 inh >57, AmpC det inh -0.5% and LT uptake inh -3.9%.
For CCOC(=O)c1cc2sccc2n1CC(=O)N1c2ccccc2CC1C (stereo not given) the results were AmpC nodet inh 15.8µM*[single pt active], SmPrx2 inh >57, AmpC det inh 0.5% and LT uptake inh 10.1%.
O=C(NCCN1CCN(c2ccccc2)CC1)C1CCCN(S(=O)(=O)c2cnc[nH]2)C1 (stereo not given) was read as AmpC nodet inh 2.51µM*[single pt active], SmPrx2 inh >57, AmpC det inh 9.7% and LT uptake inh -7.4%.
Cc1nc2ccccc2c2oc(C(=O)NCCN3CCCCC3C)cc12 (stereo not given) was read as AmpC nodet inh 4.2%, SmPrx2 inh >57, AmpC det inh 1.3% and LT uptake inh 7.94µM*.
Screening CCN1C(=O)c2cccc3cccc1c23 returned AmpC nodet inh -2.6%, SmPrx2 inh 3.94*, AmpC det inh -1.1% and LT uptake inh inconclusive.
Screening Cc1ccc(-c2nc(NC(=O)CSc3nnc4scc(-c5ccccc5)n34)ns2)cc1 returned AmpC nodet inh 3.98µM*[single pt active], SmPrx2 inh >57, AmpC det inh 25.8% and LT uptake inh inconclusive.
Screening CCCCN(CC)CCNc1c(N2CCN(C(=O)OCC)CC2)c(=O)c1=O returned AmpC nodet inh -5.9%, SmPrx2 inh >57, AmpC det inh -6.1% and LT uptake inh 5.3%.
